From PubChem BioAssay (Tox21) come the findings set out here.

Each structure is given as a SMILES string. Unmarked numbers belong to inactive results. Results filed as inconclusive are left out. The source made the active and inactive calls. Unless noted, the call rests on the fitted dose curve; in most records, active means well fitted curve in the direction sought with a large enough effect in the repeat runs; inconclusive means weak or mixed curves; inactive means no such curve, though single readings can be large; an effect the other way counts as inactive or inconclusive.

Assay [1] can be described thus: qHTS assay to identify small molecule agonists of the hypoxia (HIF-1) signaling pathway (AID 1224846; active means well fitted activation curve with a large enough effect in the signal ratio in the repeat runs, not every such curve was filed as active; the % refers to the signal ratio). A digest of the protocol:
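HRE-bla ME-180 beta-lactamase reporter cells in medium with 0.5% dialyzed FBS, pre-incubated 5 h then exposed to compounds 17 h at 37C, 5% CO2; reporter induction read with CCF4-AM FRET substrate.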
A general note: qHTS replaces the single test concentration by a dilution series.

A short description of assay [2]: qHTS assay to identify small molecule agonists of H2AX - cell viability counter screen (AID 1224847; calls by dose curve; further: top concentration of the series differs between compounds; nearly all actives have a fitted effect of over 30% in size). A digest of the protocol: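 Read-out: CellTiter-Glo luminescence, 30 min RT. Cells: wild-type CHO-K1, 1000/well, 10% FBS, plated overnight at 37C. Treatment: 15 concentrations, 3 hr, 37C, 0.76% DMSO.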
Assay [3] can be described thus: qHTS assay to identify small molecule antagonists of the estrogen related receptor (ERR) signaling pathway from Tox21 library (AID 1224848). Further: nearly all actives have a fitted effect of over 50% in size. In a few lines: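 ERR reporter cell line (from NTP) seeded 2,000 cells/well, rested 6 h at 37 C/5% CO2, then pin-dosed with compounds in DMSO. After 18 h at 37 C, ONE-Glo added; luminescence read after 30 min at room temperature.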

A short description of assay [4]: qHTS assay to identify small molecule agonists of the estrogen related receptor (ERR) signaling pathway from Tox21 library (AID 1224849; calls by dose curve; further: nearly all actives have a fitted effect of over 15% in size). Particulars: ERR reporter cell line, ONE-Glo luciferase, 18 h; at 92.4 µM (top of the series) unless noted. A digest of the protocol: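 ERR reporter cells (NTP line) pre-incubated 6 hours at 37 C, then exposed to compounds for 18 hours at 37 C. ONE-Glo luciferase luminescence was read after 30 minutes at room temperature.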

Assay [5] can be described thus: qHTS RealTime-Glo MT Cell Viability Assay in HEK293 cells - 32 hour (AID 1224868). Further: top concentration of the series differs between compounds; nearly all actives have a fitted effect of over 50% in size. In a few lines: (§1)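 HEK293 cells seeded with NanoLuc/prosubstrate reagent, rested 5 h at 37 C, then dosed and kept at 37 C up to 40 h. Nonlytic real-time luminescence from viable cells read at 0, 8, 16, 24, 32 and 40 h.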
Assay [6] can be described thus: A CellTox Green Cytotoxicity Assay to monitor cytotoxicity in HEK293 cells - 0 hour (AID 1224869). Further: nearly all actives have a fitted effect of over 50% in size. A digest of the protocol:
(§2)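 HEK293 cells, 600/well, were preincubated 5 hours and then exposed to compounds at 37 C for up to 40 hours. A cell-impermeant cyanine dye staining dead-cell DNA was read by fluorescence at 0, 8, 16, 24, 32 and 40 h time points.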

A short description of assay [7]: qHTS RealTime-Glo MT Cell Viability Assay in HepG2 cells - 40 hour (AID 1224870). Further: nearly all actives have a fitted effect of over 50% in size. Further: potency means the concentration at half of the fitted maximal effect. A digest of the protocol:
(§3)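 HepG2 cells (600/well) mixed with RealTime-Glo MT reagent, settled 5 h at 37 C/5% CO2 before compound addition. Nonlytic NanoLuc luminescence from viable-cell prosubstrate reduction read repeatedly during 40 h treatment at 37 C.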

The nature of assay [8]: A CellTox Green Cytotoxicity Assay to monitor cytotoxicity in HEK293 cells - 40 hour (AID 1224871). Further: nearly all actives have a fitted effect of over 45% in size. In a few lines: as §2
Assay [9] is described as follows: qHTS RealTime-Glo MT Cell Viability Assay in HEK293 cells - 16 hour (AID 1224872). In a few lines:
as §1

Assay [10] in a line: qHTS RealTime-Glo MT Cell Viability Assay in HepG2 cells - 8 hour (AID 1224873). Further: nearly all actives have a fitted effect of over 55% in size. In a few lines: as §3
Assay [11] can be described thus: qHTS RealTime-Glo MT Cell Viability Assay in HEK293 cells - 40 hour (AID 1224874). Further: nearly all actives have a fitted effect of over 50% in size. Particulars: RealTime-Glo luminescence; max response: stronger effect = lower value. In a few lines: (§4)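 600 cells/well were plated with the nonlytic NanoLuc/prosubstrate reagent, pre-incubated 5 h, then given 23 nL of compound in DMSO. Incubation at 37 C for 40 h, with luminescence from viable-cell-reduced substrate read repeatedly from 0 h.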

A short description of assay [12]: A CellTox Green Cytotoxicity Assay to monitor cytotoxicity in HEK293 cells - 24 hour (AID 1224875). Further: nearly all actives have a fitted effect of over 45% in size. A digest of the protocol: as §2
Assay [13] can be described thus: qHTS RealTime-Glo MT Cell Viability Assay in HepG2 cells - 32 hour (AID 1224877). Further: nearly all actives have a fitted effect of over 55% in size. A digest of the protocol: (§5)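 HepG2 cells (600/well) were dispensed with RealTime-Glo reagents, incubated 5 h at 37 °C, then treated with compounds in DMSO for up to 40 h. Nonlytic NanoLuc luminescence reflecting viable cells was read at each stated time point.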
The nature of assay [14]: A CellTox Green Cytotoxicity Assay to monitor cytotoxicity in HepG2 cells - 24 hour (AID 1224878). Further: nearly all actives have a fitted effect of over 45% in size. A digest of the protocol:
(§6)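 HepG2 cells, 600/well, preincubated 5 h with CellTox Green dye, then exposed to Tox21 compounds in DMSO at 37 C for up to 40 h. Dead-cell DNA fluorescence read at the indicated time point.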

Assay [15] is described as follows: A CellTox Green Cytotoxicity Assay to monitor cytotoxicity in HepG2 cells - 40 hour (AID 1224879). Further: nearly all actives have a fitted effect of over 40% in size. Further: potency means the concentration at half of the fitted maximal effect. In a few lines:
as §6

Assay [16] is described as follows: qHTS RealTime-Glo MT Cell Viability Assay in HEK293 cells - 0 hour (AID 1224880). Further: top concentration of the series differs between compounds; nearly all actives have a fitted effect of over 45% in size. A digest of the protocol:
as §4

Assay [17] can be described thus: A CellTox Green Cytotoxicity Assay to monitor cytotoxicity in HEK293 cells - 32 hour (AID 1224881). Further: nearly all actives have a fitted effect of over 40% in size. A digest of the protocol: as §2
Assay [18] can be described thus: qHTS RealTime-Glo MT Cell Viability Assay in HepG2 cells - 24 hour (AID 1224867). Further: nearly all actives have a fitted effect of over 50% in size. In a few lines:
as §5

Assay [19] can be described thus: A CellTox Green Cytotoxicity Assay to monitor cytotoxicity in HepG2 cells - 16 hour (AID 1224876). Further: nearly all actives have a fitted effect of over 45% in size. A digest of the protocol: as §6
On the % scale 0 is the no-effect control and ±100 the full control effect.

As for `O=C(c1ccc(O)cc1)c1ccc(O)cc1`, the result in assay [1] was inactive. For the same compound, the Potency entry in [2], in assay [3], in [5], in assay [6], in assay [7] and in assay [8] was “inactive” each time. Further, the Potency entry in assay [9], in [10], in [12], in assay [13], in assay [14] and in assay [15] was “inactive” in each case. The Potency result in [16] and in assay [17] was “inactive” each time. Further, the activity change, positive = activation in [4] was 37.5% (active). Besides, in assay [11], the max response is -22.8%.

With `Nc1ccc(C(=O)Nc2ccccc2N)cc1`, the result in assay [1] was inactive. Further, the Potency entry in assay [2], in assay [18], in assay [6], in [10], in [12] and in assay [17] was “inactive” throughout. Moreover, in [4], the activity change, positive = activation is 21.9% [at 42.5 µM] (active). Further, the Potency in assay [7] was 13.4 µM (active); in assay [15], 5.35 µM (active).

With `CCCCCCCCCCCCCCC1CO1` (centres undefined), the result in assay [1] was inactive. The Potency entry in [2], in assay [18], in [5], in assay [6], in [7] and in assay [8] was “inactive” each time. For the same compound, the Potency entry in assay [9], in [12], in assay [19], in assay [13], in assay [14] and in [16] was “inactive” each time. The Potency entry in assay [17] is “inactive”. Also, the max response in assay [11] was 0.82%.

For the compound `CC(C)(C)C1CCCCC1O` (centres undefined), the result in [1] was inactive. For the same compound, the Potency entry in [2], in assay [18], in [5], in assay [6], in assay [7] and in [8] was “inactive” each time. The Potency result in assay [9], in [10], in assay [12], in assay [13], in assay [16] and in [17] was “inactive” each time. Also, the max response in assay [11] was 0.612%.

For `Oc1ccc2c(c1)OCO2`, in assay [1], the call was inactive. The Potency result in assay [2], in assay [18], in assay [5], in [6], in assay [7] and in assay [9] was “inactive” each time. Also, the Potency result in assay [10], in [12], in [19], in [13], in [14] and in assay [15] was “inactive” throughout. Also, the Potency entry in assay [16] and in [17] was “inactive” in each case. Besides, the max response in assay [11] was -2.1%.

For the compound `O=C(CC(=O)c1ccccc1)c1ccccc1`, the compound was called inactive in assay [1]. Further, the Potency result in assay [2], in [3], in [18], in assay [5], in [6] and in assay [7] was “inactive” each time. Further, the Potency entry in [8], in assay [9], in assay [12], in assay [19], in assay [13] and in [14] was “inactive” each time. Also, the Potency result in [16] and in assay [17] was “inactive” each time. For the same compound, in assay [4], the activity change, positive = activation was 58.5% (active). Moreover, the max response in assay [11] is -4.39%.

Regarding `O=C(C(=O)c1ccc(Br)cc1)c1ccc(Br)cc1`, in assay [1], the activation was -1.03% [at 15.8 µM]. Besides, the activity change, negative = cytotoxicity in [2] was 0.693% [at 31.6 µM]; in assay [9], 5.77% [at 15.8 µM]; in assay [16], -3.2% [at 15.8 µM]. In assay [3], the activity, negative = inhibition is -0.511% [at 19 µM]. For the same compound, the activity change, positive = activation in assay [4] is 0.063% [at 19 µM]. For the same compound, the activity change, negative = cytotoxic in [5] is 3.98% [at 15.8 µM]; in [7], 6.88% [at 15.8 µM]; in [13], 2.16% [at 15.8 µM]. Further, the values for the cytotoxicity in assay [6] and in [14] were 1.99% [at 15.8 µM] and -10% [at 15.8 µM], respectively. Also, the cytotoxicity increase in assay [8] was 0.336% [at 15.8 µM]; in assay [19] it was -6.44% [at 15.8 µM]; in [15], -10.2% [at 15.8 µM]; in [17] it was -0.258% [at 15.8 µM]. Besides, in assay [10], the viability change, negative = cytotoxic was -3.19% [at 15.8 µM]. In addition, in assay [11], the max response is 0.201%. Further, the activity change in [12] was -0.496% [at 15.8 µM, stronger effect = higher value].

Consider `CCCCCCCCN(C)C`, for which, in [1], the result was inactive. Also, the Potency entry in assay [2], in [3], in assay [18], in assay [5], in assay [6] and in assay [7] was “inactive” each time. The Potency result in [9], in [10], in assay [12], in assay [13], in assay [14] and in assay [15] was “inactive” throughout. For the same compound, the Potency entry in [16] and in assay [17] was “inactive” in each case. Also, in assay [4], the activity change, positive = activation was 2.41%. Also, in assay [11], the max response was 16%.
